# A number with no mark means an inactive call. Active and inactive are the calls of the source. Cut-off read from the data, not from the text of the source: active = fold change permeability below about 0.7 or above about 1.3; inactive = in between.
# Experiment: compounds altering in vitro BBB leakiness – cell-based, FITC-avidin fluorescence, HTS, primary screen (AID 1963498); note: test concentration not given here
# Conditions: brain endothelial barrier, actives lie on both sides
row,Structure (SMILES),fold change permeability
1,COc1cc2c(cc1-c1c(C)noc1C)ncc1[nH]c(=O)n([C@H](C)c3ccccn3)c12,1.1
2,Nc1ncnc2c1ncn2C1CCCC1,0.9
3,N[C@H](C(=O)O)[C@H](Cc1ccccc1)C(=O)O,1.2
4,COc1ccc(-c2csc(NC(=O)[C@H]3CCCCN3S(=O)(=O)c3ccc(C)cc3)n2)cc1,0.9
5,CCOC(=O)C(C)(C)Oc1ccc(Cl)cc1,0.9
6,Cc1cccc(C#Cc2ccccc2)n1,0.9
7,CN=c1nc(-c2ccccc2)n(-c2ccccc2)s1,2.1 (active)
8,O=NN(CCCl)C(=O)NCCCl,1
9,COc1ccc(C2(CNC(=O)c3ccc(NC(=O)c4ccco4)cc3)CCOCC2)cc1,0.7 (active)
10,COC(=O)C1=C(C)NC(C)=C(C(=O)OCCN(C)Cc2ccccc2)C1c1cccc([N+](=O)[O-])c1 (centres undefined),1
11,NCCCCNCCCN,0.7 (active)
12,N[C@H](CCCP(=O)(O)O)C(=O)O,1.3 (active)
13,CN1C2CCC1CC(OC(=O)c1c[nH]c3ccccc13)C2 (centres undefined),1.6 (active)
14,CC1=C(C(=O)Nc2ccc3[nH]ncc3c2)C(c2ccc(F)cc2)NC(=O)N1 (centres undefined),1.2
15,C[C@H](O)C(=O)C1=Nc2c(nc(N)[nH]c2=O)NC1,0.7 (active)
16,O=C(c1ccoc1)N1CCN(c2cc(-c3ccco3)nc3cc(-c4ccccc4)nn23)CC1,1.2
17,Cc1nc(N=Nc2ccc(C(=O)O)cc2)c(COP(=O)(O)O)c(C=O)c1O,0.7 (active)
18,NCCS,0.9
19,C=C[C@@]1(C)CC(=O)[C@]2(O)[C@@]3(C)[C@@H](O)CCC(C)(C)[C@@H]3[C@H](O)[C@H](OC(C)=O)[C@@]2(C)O1,0.8
20,COc1cc(CC(=O)O)ccc1O,1.1

row,Structure (SMILES),fold change permeability
1,COc1cc(C(C)=O)ccc1OCCCN1CCC(c2noc3cc(F)ccc23)CC1,1.3 (active)
2,OC(CCN1CCCCC1)(c1ccccc1)C1CCCCC1 (centres undefined),0.8
3,CCOC(=O)c1ccc(C#Cc2ccc3c(c2)C(C)(C)CCS3)nc1,2.1 (active)
4,Nc1ncnc2c1c(-c1cccc(OCc3ccccc3)c1)cn2C1CC(CN2CCC2)C1 (centres undefined),1.1
5,O=c1[nH]c(=O)c2nc3ccccc3nc2[nH]1,1.3 (active)
6,C/C(O)=C(\C#N)C(=O)Nc1ccc(C(F)(F)F)cc1,1.2
7,COc1cc2nc(N3CCN(C(=O)C4COc5ccccc5O4)CC3)nc(N)c2cc1OC (centres undefined),1.4 (active)
8,COc1cc(C[C@H](C)[C@H](C)Cc2ccc3c(c2)OCO3)ccc1O,1.7 (active)
9,CN(C)c1nc(N)c(C(=O)N=C(N)N)nc1Cl,1
10,O=C1NCN(c2ccccc2)C12CCN(CCCC(c1ccc(F)cc1)c1ccc(F)cc1)CC2,1.2
11,Cn1cc(C(F)(F)F)nc1-c1ccc(OCC(O)CNCCOc2ccc(O)c(C(N)=O)c2)cc1 (centres undefined),1.3 (active)
12,CN1[C@@H](CC(=O)c2ccccc2)CCC[C@H]1C[C@H](O)c1ccccc1,1.3 (active)
13,Oc1cc(O)c2c(c1)O[C@H](c1ccc(O)c(O)c1)[C@@H](O)C2,0.8
14,NOCC(=O)O,0.9
15,Cc1cc2nc(NCCCO)n(CC(=O)c3cc(C(C)(C)C)c(O)c(C(C)(C)C)c3)c2cc1C,1.1
16,CC1(C)CO[C@@H](CC(=O)O)CN1,1.2
17,C[C@]12C=CC(=O)C=C1CC[C@@H]1C2=CC[C@]2(C)[C@@H](C(=O)CN3CCN(c4cc(N5CCCC5)nc(N5CCCC5)n4)CC3)CC[C@@H]12,1.4 (active)
18,CC(C)=CCC/C(C)=C/COc1ccc2ccc(=O)oc2c1,2 (active)
19,NNC(=O)CSc1nc2scc(-c3ccccc3)c2c(=O)n1-c1ccccc1,1.2

# Reference: PubChem BioAssay
